Pf growth 48h: P. falciparum growth inhibition at 48 hours (one generation). P. falciparum luciferase growth in erythrocytes, 48 h. Potency, µM (titrated, usually from 28.7 µM), actives largely listed as inhibitors. actives 5.9% (n = 310,000). AID 504832
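Luciferase-expressing parasites in RBCs, 2% Hct / 0.1% parasitemia final; RPMI 1640 + 0.5% Albumax; 37 C, 5% CO2, one generation; luminescence read-out, lower signal = inhibition.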
Pf growth 96h: P. falciparum growth inhibition at 96 hour, primary screen for plastid delayed-death inhibitors; P. falciparum luciferase reporter growth, 96 h; Potency, µM (series often up to 28.7 µM), actives largely listed as inhibitors; actives 6.9% (n = 320,000); AID 504834
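Erythrocytes infected with luciferase-expressing P. falciparum were dispensed at 2% hematocrit and 0.05% parasitemia (final), then incubated with compounds 96 hours at 37 C in 5% CO2. Luminescence after detection reagent addition reported growth.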
Sm TGR block: S. mansoni TGR enzyme inhibition; Q962Y6; purified TGR, DTNB reduction, TNB absorbance 405 nm; Potency, µM (titrated, usually from 114 µM), most hits filed as inhibitors; actives 3% (n = 360,000); AID 485364; also: nearly all actives have a fitted effect of over 60% in size
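TGR 20 nM + NADPH 100 uM (dispensed conc.), cpd preinc 15 min RT; start with NADPH (500 uM addition) then DTNB (15 mM addition). Kinetic TNB absorbance, 405 nm filter. Four-parameter Hill fit across titration.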
NS1 function inh: influenza NS1 inhibition; actives 0.4% (n = 270,000); Potency, µM (doses to about 46.1 µM); calls by dose curve; also: actives are rising curves; nearly all actives have a fitted effect of over 50% in size
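A cell-based growth assay was used: compounds that relieve NS1-induced slow growth of budding yeast raise OD600. Assay medium was yeast nitrogen base with ammonium sulphate and -URA supplement, pH 6.0, with 2% galactose.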
AMA1 RON2 block: disrupts binding of P. falciparum AMA1 to RON2 | AlphaScreen AMA1-biotinylated RON2 peptide binding | actives 0.2% (n = 360,000) | Potency, µM (series often up to 58.2 µM), most hits filed as inhibitors; also: nearly all actives have a fitted effect of over 45% in size
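AMA1 (3D7) with his tag at 25 nM final met compounds first, then biotinylated RON2 peptide at 25 nM; detection used donor plus acceptor beads, 10 µg/mL apiece, read by AlphaScreen after 30 min at room temperature.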
Large screens that a line does not name were inactive; ! = repeats disagree. Shown are actives, neighbours in structure and some others; about 11% of the full set was active somewhere. Unless noted, calls follow the shape of the dose curve; as a rule, active = well fitted curve in the direction sought with a large enough effect; inconclusive = small, poorly fitted or top-dose-only effect, or another doubt; inactive = no such curve, though single readings can be large; an effect the other way counts as inactive or inconclusive.

COCCCNC(=O)C[C@H]1C[C@H](C(=O)N2CCOCC2)[C@@]2(CCC3CCCC3)c3[nH]c4cc(CCC(=O)N(C)C)ccc4c3CCN2C1=O	none (no result: Pf growth 48h, Pf growth 96h, Sm TGR block, NS1 function inh)
CCC(=O)Nc1ccc(CC)cc1-c1nc2ccccc2n(Cc2ccccc2)c1=O	none (no result: Pf growth 48h, Pf growth 96h, NS1 function inh, AMA1 RON2 block)
O=C(NC1CCCCC1)C(c1ccccc1)N(Cc1ccc2c(c1)OCO2)C(=O)c1cnsn1 (centres undefined)	Pf growth 48h 9.28µM
CCCCC(=O)N1CCN(c2nc3ccc(F)cc3s2)CC1	none
Cn1c(CC(=O)NNC(=O)c2cncc(Br)c2)nc2ccccc21	none (no result: Pf growth 48h, Pf growth 96h, Sm TGR block, NS1 function inh)
CCOC(=O)c1c(NC(=O)c2nc(S(C)(=O)=O)ncc2Cl)sc(C(C)=O)c1C	Sm TGR block 2.2µM (no result: Pf growth 48h, Pf growth 96h, NS1 function inh, AMA1 RON2 block)
COCCN(C(=O)CCC(=O)Nc1cc(C)on1)C(C(=O)NC(C)(C)C)c1ccc(OC)cc1 (centres undefined)	none
NC1=NC(c2cccc(Cl)c2)N(CCc2ccc(F)cc2)C(N)=N1 (centres undefined)	Pf growth 96h inconclusive
Cc1ccc(-c2cc(C(F)(F)F)nc(SCC(=O)c3cccc([N+](=O)[O-])c3)n2)cc1	Pf growth 48h inconclusive, Pf growth 96h 13µM
CC(C)CC1=C/C(=C/c2ccc(-c3ccccc3)o2)C(=O)O1	Pf growth 48h inconclusive, Pf growth 96h inconclusive, Sm TGR block 13µM
Cc1c(C(=O)NCc2cccc(Cl)c2)sc2nc3n(c(=O)c12)CCCC3	Sm TGR block 14µM (no result: Pf growth 48h, Pf growth 96h, NS1 function inh, AMA1 RON2 block)
CN1OC[C@@H]2CN(Cc3cc(Cl)cc(Cl)c3)[C@H](c3cccc(-c4ccccc4)c3)C[C@@H]21	none (no result: Pf growth 48h, Pf growth 96h, Sm TGR block, NS1 function inh)
CC(=O)Nc1ccc2nc(C)n(Cc3ccc(Cl)cc3)c(=O)c2c1	none
Brc1ccc(-c2ccc(CNCc3ccccn3)o2)cc1	Pf growth 96h inconclusive, Sm TGR block 40µM
CCC1CCCCN1C(=O)c1ccc2nc(Cc3ccc(OC)cc3)oc2c1 (centres undefined)	Pf growth 48h inconclusive
CCCCN1C(=O)CN(CCc2ccccc2)C(=O)C1c1ccc(OC)cc1 (centres undefined)	Pf growth 48h inconclusive, Pf growth 96h 5.2µM
CCn1c(=O)c2c(nc3n2CCCN3Cc2ccccc2)n(C)c1=O	Pf growth 48h inconclusive
CC(C)(C)C1CCC(OC(=O)C[N+]2(C)CCCC2)CC1 (centres undefined)	Pf growth 48h inconclusive (no result: NS1 function inh)
CCCCn1c(N)c(N(CC)C(=O)c2ccccc2F)c(=O)[nH]c1=O	none
CCN(CC1CCCO1)C(=O)c1cc(COc2cc(C)c(Cl)c(C)c2)on1 (centres undefined)	Pf growth 96h 12µM
O=C(O)c1ccccc1NCN1C(=O)C2CC=C(Cl)CC2C1=O (centres undefined)	none
COc1cc(NC(=O)c2cc(C(C)C)on2)c(OC)cc1Cl	Pf growth 48h 13µM
CSCC[C@@H](C(=O)NCCCCCCCCCCC(=O)N1CCNCC1)n1cc(CCO)nn1	Pf growth 48h inconclusive, Sm TGR block inconclusive (no result: NS1 function inh)
O=C(COC(=O)/C=C/c1ccc(C(F)(F)F)cc1)NCC1CCCCC1	none (no result: NS1 function inh)
CC1(C)Cc2ccccc2/C(=C/C(=O)N2CCCCCC2)N1	Pf growth 48h inconclusive (no result: Pf growth 96h)
COc1ccc(S(=O)(=O)N(CCCN2CCCC2=O)Cc2cc3c(C)cc(C)cc3[nH]c2=O)cc1	Pf growth 48h 9.3µM
COc1ccc(-c2sc3ccc(N4CCOCC4)cc3c2-c2ccc(OC)c(F)c2)cc1	Pf growth 48h 14.7µM, Pf growth 96h 6.57µM
COc1ccccc1N1C(=O)N(C(C)=O)C2C1Nc1ccccc1N2C (centres undefined)	Pf growth 48h 4.7µM, Pf growth 96h inconclusive, Sm TGR block inconclusive, NS1 function inh inconclusive
Cc1nc(SCC(=O)N2CCN(C(=O)c3cccs3)CC2)c2c(C)c(C)sc2n1	Pf growth 48h inconclusive, Pf growth 96h inconclusive (no result: NS1 function inh)
CC(C(=O)Nc1cc([N+](=O)[O-])ccc1Cl)N1CCN(c2ccccc2O)CC1 (centres undefined)	Pf growth 48h 6.6µM, Pf growth 96h inconclusive
COc1ccc(CNCc2c(C(=O)N(C)C)nc3ccc(Cl)cn23)c(OC)c1	Pf growth 48h inconclusive, Pf growth 96h inconclusive
Cc1ccnc2nc(C(=O)Nc3cc(Cl)ccc3N3CCOCC3)nn12	Pf growth 48h 0.15µM, Pf growth 96h 0.23µM
CCOC(=O)/C(=C\C=C1/Sc2cc(OCC)c(OCC)cc2N1CC)C(C)=O	Pf growth 48h inconclusive, Pf growth 96h inconclusive
COc1ccc(Cn2c(O)c(C=Nc3ccc(O)cc3)c3ccccc3c2=O)cc1	Pf growth 96h 12µM, NS1 function inh inconclusive
CCOC(=O)N1CCN(C(=O)c2ccc(CS(=O)Cc3ccc(C)cc3)o2)CC1 (centres undefined)	Pf growth 96h inconclusive, Sm TGR block 40µM
Cc1[nH]c2ccccc2c1C=NNC(=O)c1cc(-c2cccnc2)nc2ccccc12	none (no result: Pf growth 48h, Pf growth 96h, Sm TGR block, NS1 function inh)
COc1cc(-c2coc3c(C(=O)NCc4ccccc4)cccc23)ccc1O	none (no result: Pf growth 48h, Pf growth 96h, Sm TGR block, NS1 function inh)
Cc1cc2cc3c(cc2nc1SCc1ccc(C(=O)O)cc1)OCCO3	Pf growth 96h 9.3µM
COc1ccc(-c2cc3c(=O)n(CC(=O)Nc4ccccc4C(F)(F)F)ccn3n2)cc1OC	none (no result: Pf growth 48h, Pf growth 96h, NS1 function inh, AMA1 RON2 block)
Cc1ccc(S(=O)(=O)N2c3ccccc3OCC2C(C)(C)C)cc1 (centres undefined)	Pf growth 48h 9.3µM, Pf growth 96h inconclusive
Cc1ccc(CNC(=O)c2ccc(CNS(=O)(=O)c3ccc4c(c3)C(C)(C)C(=O)N4C)cc2)o1	Pf growth 48h inconclusive, Sm TGR block 50µM
CC(=O)OC(C)(C)/C=C/C(=O)C(C)(O)C1C(O)CC2(C)C3CC=C4C(CC(O)C(=O)C4(C)C)C3(C)C(=O)CC12C (centres undefined)	none (no result: Pf growth 48h, Pf growth 96h, Sm TGR block, NS1 function inh)
O=C1CCCC2=C1C(c1ccccc1)C1C(=O)c3ccccc3C1=N2 (centres undefined)	AMA1 RON2 block inconclusive
O=C(CSc1ccc(Cl)cc1)Nc1cccc(-c2nc3ccccc3[nH]2)c1	Pf growth 48h 3.7µM, Pf growth 96h inconclusive
O=c1[nH]n(-c2ccc(Cl)cc2)c(=O)c(Cl)c1Cl	Sm TGR block 7.08µM
CN1CCN(Cc2ccc(Sc3ccc(Cl)cc3)c([N+](=O)[O-])c2)CC1	Pf growth 48h inconclusive, Pf growth 96h 0.17µM (no result: NS1 function inh)
Cc1ccc(-n2c(SCC(=O)NCc3ccco3)nc3sc(C)c(C)c3c2=O)cc1	NS1 function inh inconclusive (no result: Pf growth 96h)
Cc1ccccc1C(=O)c1cccn1CC(=O)NCC1CCCO1 (centres undefined)	Pf growth 96h 10µM
COc1ccc(/C=N/N=C2\SCC(=O)N2c2c(C)n(C)n(-c3ccccc3)c2=O)cc1OC	Pf growth 48h 13.1µM, Pf growth 96h inconclusive, NS1 function inh inconclusive
CC1(N2CCCCC2)CC2(O)C(=[N+]1[O-])CCC/C2=N\O (centres undefined)	Sm TGR block 50µM
CCC1=C(OC(=O)N(CC)CC)N2C(=O)OC(=NCC3CC3)[C@]2(Cc2ccccc2)[C@H]2C1=CC[C@H]1C(=O)NC(=O)[C@H]12	Pf growth 48h 10µM, Pf growth 96h 7.4µM
O=C(c1ccc2c(=O)n3c(nc2c1)CCC3)N1CCN(S(=O)(=O)c2cccc(F)c2)CC1	Pf growth 48h 12µM, Pf growth 96h inconclusive (no result: NS1 function inh)
COc1ccc(CC(=O)Nc2ccc(S(=O)(=O)Nc3nccs3)cc2)cc1	none
Cc1nnc(N2CCN(c3ccccc3F)CC2)c2c1nnn2Cc1ccc(F)cc1	none (no result: Pf growth 48h, Pf growth 96h, NS1 function inh, AMA1 RON2 block)
Cc1sc2nc(C3CCCCC3)nc(SCC(=O)N3CC(=O)Nc4ccccc43)c2c1C	Pf growth 48h inconclusive, Pf growth 96h 4.7µM

Screening data deposited in PubChem BioAssay by National Center for Advancing Translational Sciences (NCATS).
